In the library only some 7.9% were active in any assay of this set; here they are far more common.
HER2 expr 66K: lowers expression of human Her2 kinase; HER2 level % of control, % at 10 µM; P04626; 0.69% of 65,000 active; AID 645; SKBR-3 HER2 protein level, AlphaScreen, 18-24 h; active compounds read low;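 active means HER2 level under 5% of the carrier-only control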;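 further: lower value means stronger loss of Her2 protein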
Cav3 T inh: human Cav3.2 channel inhibition, primary screen | O95180 | AID 449739 | B-score at 10 µM | 4% of 100,000 active | Cav3.2-expressing cells, Fluo-4 calcium fluorescence FDSS; active compounds read low;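 active means single-dose well whose peak fluorescence ratio is a statistical outlier from its plate by either plate-standardised score or position-corrected B-score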
Target sequence (O95180 whole entry, looked up): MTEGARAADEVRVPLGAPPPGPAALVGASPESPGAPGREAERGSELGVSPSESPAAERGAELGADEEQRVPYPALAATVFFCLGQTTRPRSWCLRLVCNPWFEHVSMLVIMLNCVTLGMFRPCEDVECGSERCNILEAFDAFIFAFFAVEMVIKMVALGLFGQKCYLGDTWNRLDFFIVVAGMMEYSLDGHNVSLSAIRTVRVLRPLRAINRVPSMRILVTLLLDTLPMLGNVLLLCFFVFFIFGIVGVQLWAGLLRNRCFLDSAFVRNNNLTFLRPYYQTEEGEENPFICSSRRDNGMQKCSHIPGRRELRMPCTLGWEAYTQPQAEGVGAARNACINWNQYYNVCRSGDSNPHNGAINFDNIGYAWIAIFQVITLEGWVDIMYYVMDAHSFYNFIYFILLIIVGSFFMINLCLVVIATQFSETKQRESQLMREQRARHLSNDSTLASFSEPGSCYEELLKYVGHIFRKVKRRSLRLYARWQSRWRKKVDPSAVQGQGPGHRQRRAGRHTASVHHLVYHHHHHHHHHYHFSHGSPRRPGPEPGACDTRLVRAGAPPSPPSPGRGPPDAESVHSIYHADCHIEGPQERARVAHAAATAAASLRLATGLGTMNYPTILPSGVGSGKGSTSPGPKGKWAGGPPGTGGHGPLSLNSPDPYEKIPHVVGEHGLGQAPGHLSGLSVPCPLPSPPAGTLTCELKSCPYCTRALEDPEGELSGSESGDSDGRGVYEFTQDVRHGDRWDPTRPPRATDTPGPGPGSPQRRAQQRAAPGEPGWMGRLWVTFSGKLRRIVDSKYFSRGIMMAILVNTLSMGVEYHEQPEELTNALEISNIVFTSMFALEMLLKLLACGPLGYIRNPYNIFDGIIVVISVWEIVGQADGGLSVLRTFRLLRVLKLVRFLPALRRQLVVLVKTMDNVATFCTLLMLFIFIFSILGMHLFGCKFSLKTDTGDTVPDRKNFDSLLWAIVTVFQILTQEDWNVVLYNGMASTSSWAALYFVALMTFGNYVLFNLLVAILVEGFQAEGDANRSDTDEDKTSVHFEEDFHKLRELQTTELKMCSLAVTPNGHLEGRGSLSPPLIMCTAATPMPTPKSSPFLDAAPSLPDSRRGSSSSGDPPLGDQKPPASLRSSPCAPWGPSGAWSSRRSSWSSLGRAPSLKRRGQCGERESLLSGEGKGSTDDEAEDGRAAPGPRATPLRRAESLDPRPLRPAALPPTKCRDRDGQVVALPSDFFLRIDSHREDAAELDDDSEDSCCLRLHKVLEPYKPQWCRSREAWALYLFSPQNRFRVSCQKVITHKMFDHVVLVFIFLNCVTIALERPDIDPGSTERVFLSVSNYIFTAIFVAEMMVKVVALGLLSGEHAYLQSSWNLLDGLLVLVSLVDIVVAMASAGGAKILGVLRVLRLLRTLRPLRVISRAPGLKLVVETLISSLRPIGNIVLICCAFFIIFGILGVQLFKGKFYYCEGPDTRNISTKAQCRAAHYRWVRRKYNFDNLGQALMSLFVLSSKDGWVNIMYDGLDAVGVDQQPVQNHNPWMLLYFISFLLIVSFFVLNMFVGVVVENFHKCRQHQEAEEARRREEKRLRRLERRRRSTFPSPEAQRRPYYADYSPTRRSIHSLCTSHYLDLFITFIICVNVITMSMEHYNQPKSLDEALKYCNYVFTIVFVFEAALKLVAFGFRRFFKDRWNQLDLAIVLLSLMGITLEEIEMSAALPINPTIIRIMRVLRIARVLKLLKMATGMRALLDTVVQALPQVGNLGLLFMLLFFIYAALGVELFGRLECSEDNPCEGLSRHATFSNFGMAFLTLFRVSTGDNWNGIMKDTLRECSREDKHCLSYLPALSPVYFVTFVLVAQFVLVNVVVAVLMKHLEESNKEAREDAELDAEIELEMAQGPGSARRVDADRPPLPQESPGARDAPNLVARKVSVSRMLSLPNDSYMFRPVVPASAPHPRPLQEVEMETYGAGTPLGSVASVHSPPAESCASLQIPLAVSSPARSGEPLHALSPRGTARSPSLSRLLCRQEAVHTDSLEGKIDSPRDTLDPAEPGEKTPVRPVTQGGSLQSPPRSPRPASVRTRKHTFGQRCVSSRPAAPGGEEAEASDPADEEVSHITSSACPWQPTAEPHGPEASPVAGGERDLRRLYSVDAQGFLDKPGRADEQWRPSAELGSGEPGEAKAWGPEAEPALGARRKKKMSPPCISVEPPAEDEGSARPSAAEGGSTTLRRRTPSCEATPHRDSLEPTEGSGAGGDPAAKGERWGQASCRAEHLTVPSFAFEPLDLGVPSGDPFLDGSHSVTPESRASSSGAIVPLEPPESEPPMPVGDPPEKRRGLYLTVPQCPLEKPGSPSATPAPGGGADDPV
M1 agonist: M1 muscarinic receptor agonism; B-score at 10 µM; 3% of 64,000 active; AID 626; CHO-M1 cells, Fluo-4 calcium fluorescence, agonist mode; active compounds read high;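 active means fluorescence rise, raw or as B-score row- and column-corrected plate score, outside the 99.7% band of its plate's samples, either direction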
M1 antagonist: blocks the rat M1 muscarinic receptor response to acetylcholine; CHO-M1 cells, Fluo-4 calcium, ACh EC80 antagonist mode; active compounds read low; P08482; AID 628; B-score at 10 µM; 3.4% of 64,000 active;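 active means calcium fluorescence response, raw or row-and-column corrected B-score, differing from the plate sample mean either way at a set confidence level, mostly lower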
PLAP act: human PLAP activation; P05187; purified PLAP enzyme, luminescent substrate read-out; active compounds read high; activation fold at 20 µM; 1.2% of 96,000 active; in the data active means activation fold above about 2
Numbers stand for hits; . = inactive; / = no result shown; ! = repeats disagree.

SMILES	HER2 expr 66K	Cav3 T inh	M1 agonist	M1 antagonist	PLAP act
CNCCCC1Sc2ccccc2Oc2ccccc21 (centres undefined)	/	.	/	/	/
CCOC(=O)CCSCC(=O)Nc1cc(C)on1	.	/	.	.	/
OCC(CO)(CO)N=Cc1cc(Br)ccc1O	.	-7.1	.	.	.
COc1ccc(OCCCc2c(C)n[nH]c2C)cc1	/	/	/	/	2.3
COCc1cc(C)nc(Nc2ccc(C)c(C)c2)c1C#N	-3.1	.	.	.	.
CCOC(=O)c1nn(-c2ccccc2F)c(-c2ccccc2)c1C(=O)c1ccccc1	/	-4.4	/	/	.
Cc1nc2c(C(=O)NCCc3ccccc3)c[nH]n2c(=O)c1Cl	.	.	.	.	.
COc1ccc(OCCNS(=O)(=O)c2ccc3oc4ccccc4c3c2)cc1	/	.	/	/	.
Cc1ccc(C(=O)NCc2ccco2)cc1S(=O)(=O)Nc1cccc(Cl)c1	/	-5.96	/	/	.
CC(=O)N(C(C)=O)C1=C(C#N)C2(CCCCC2)Cc2ccccc21	/	-6.3	/	/	.
COc1cccc(C(=O)N(C)c2nnc(-c3ccncc3)s2)c1	/	/	/	/	.
O=C(c1cnn2c1NC(c1ccco1)CC2C(F)(F)F)N1CCN(c2cccc(Cl)c2)CC1 (centres undefined)	.	-4.2	.	.	.
NC(=O)C1CCN(CCCNC2CC(=O)N(Cc3ccc(N4CCCC4=O)cc3)C2=O)CC1 (centres undefined)	.	.	4.2	.	/
Cc1cc(C)nc(SCc2nnc(SCC(=O)Nc3nc(-c4ccccc4)cs3)n2-c2ccccc2)n1	/	-8.4	/	/	2
COc1ccc(-c2nc(CCNC(=O)c3cccs3)cs2)cc1	/	.	/	/	.
CCCc1cc(=O)oc2c(CN3CCOCC3)c(O)ccc12	/	.	/	/	.
C/C=C1\COC(C(=O)NCCCN2CCCC2=O)(C(F)(F)F)C=C1C=C(C)C (centres undefined)	/	.	/	/	/
O=C(Cn1c(=O)n(Cc2ccco2)c(=O)c2c3c(sc21)CCCCC3)Nc1ccccc1	/	-4.5	/	/	.
CCOC(=O)c1[nH]cnc1C(=O)Nc1ccncc1	.	.	.	.	2.5
CCC1C(=O)Nc2nc(-c3ccccc3)c(-c3ccccc3)n2N=C1C (centres undefined)	/	.	/	/	.
COc1ccc(-c2n[nH]c(=S)n2C2CCCCC2)cc1	.	.	.	.	2
CCN(CC)S(=O)(=O)c1ccc(S(=O)(=O)N(CC(=O)Nc2ccccc2)CC2CCCO2)cc1 (centres undefined)	/	.	/	/	/
O=C1NC(c2cccs2)Nc2sc3c(c21)CCCC3 (centres undefined)	.	.	.	.	.
CCn1c(-c2cc(-c3cc(OC)ccc3OC)nc3ccccc23)n[nH]c1=S	/	.	/	/	2.3
O=[N+]([O-])c1cc(-c2nnc(C34CC5CC(CC(C5)C3)C4)o2)cc([N+](=O)[O-])c1	/	/	/	/	.
SMILES	HER2 expr 66K	Cav3 T inh	M1 agonist	M1 antagonist	PLAP act
O=C(CN1CCN(c2ncc(C(F)(F)F)cc2Cl)CC1)N1CCN(c2ncc(C(F)(F)F)cc2Cl)CC1	/	-3.2	/	/	.
COc1ccc(Cl)cc1Nc1nc(N2CCCC2)nc(N2CCCC2)n1	.	/	.	.	.
COc1cc(CCC(=O)OCn2nnc3ccccc3c2=O)cc(OC)c1OC	.	.	.	2.7	.
COC(=O)c1cnn(-c2nc3c(C)cccc3s2)c1C	/	.	/	/	.
O=S(=O)(NCc1cn2ccsc2n1)c1cccs1	.	.	.	.	.
Cc1ccc(NN2C(=O)C=C(c3ccc(Cl)cc3)C2=O)cc1	/	.	/	/	.
CS(=O)(=O)N(CC(=O)NCc1ccc2c(c1)OCO2)Cc1ccc(Cl)cc1	.	.	.	.	.
CC12CCCCC1(O)[N+](=O)C1=C(CCCC1)N2[O-] (centres undefined)	-17	.	.	.	.
Clc1ccc(COc2ccccn2)cc1Cl	/	.	/	/	.
Oc1ccc(Br)cc1/C=N/N1CCN(Cc2ccccc2)CC1	/	.	/	/	.
O=C(CN1C(=O)NC2(CCCCCC2)C1=O)N1CCC(Cc2ccccc2)CC1	.	4.28	.	.	/
O=C(c1ccc(Cl)cc1)N1CCN(c2nc(N3CCCCC3)nc(N3CCCCC3)n2)CC1	.	/	.	.	/
NC(=O)NC(=O)CSc1nnc(-c2ccco2)n1Cc1ccccc1	/	.	/	/	.
CCCC(=O)C1=C(O)C(C(=O)OC)C(C)(C)CC1=NC(C)(C)C (centres undefined)	/	4.1	/	/	.
CC(Sc1nc(NCc2ccccc2)nc(N(C)C)n1)C(=O)Nc1ccccc1 (centres undefined)	/	-3.4	/	/	.
Cc1nn(-c2ccccc2)c(C)c1C(=O)OCC(=O)N1CC(=O)Nc2ccccc21	.	.	.	.	.
Cn1c(/N=C/c2cccs2)nc2ccccc21	.	2.97	.	.	.
Cc1cc(C(=O)N/N=C/c2cccc([N+](=O)[O-])c2)c(C)o1	/	.	/	/	.
O=C(/C=C/c1ccccc1)NCCSCc1ccccc1Cl	/	-5.67	/	/	.
COc1ccc(OC)c(-n2c(-c3ccc(C)cc3)n[nH]c2=S)c1	/	.	/	/	.
O=C(O)C1C2C=CC(C2)C1C(=O)NCCc1cccc(Cl)c1 (centres undefined)	.	.	.	.	/
CCOC(=O)c1ccccc1NC(=O)CSc1nnc(Cc2cccn2C)n1-c1ccc(F)cc1	.	-5.5	.	.	.
CCn1c2ccc(OC)cc2c2nc3ccccc3nc21	/	.	/	/	/
O=c1cc(CSc2ccc(S(=O)(=O)N3CCCCC3)cn2)nc2sccn12	.	.	.	.	.
COc1cc2c(cc1OC)C1=NC(=O)CN1C(SCc1ccccc1)=N2	/	/	/	/	.
SMILES	HER2 expr 66K	Cav3 T inh	M1 agonist	M1 antagonist	PLAP act
O=C(NC1CCCCC1)N1CCN(C(=O)c2ccco2)CC1	/	.	/	/	.
CCOC(=O)C1CCCN(C(=O)c2cc3c(-c4cccc(OC)c4)nn(C)c3s2)C1 (centres undefined)	.	-4.2	.	.	.
COc1cc(OC)nc(Oc2ccccc2C(=O)Oc2ccc(F)cc2Cl)n1	/	.	/	/	.
COc1ccccc1-n1cnnc1SCC(=O)c1cc(C)n(Cc2cccs2)c1C	.	.	.	.	.
COc1ccc(N2CCN(CC(=O)Nc3nc4c(s3)CC(C)CC4)CC2)cc1 (centres undefined)	.	.	.	.	2.9
O=c1ccccn1Cc1c(Cl)cccc1Cl	/	.	/	/	.
O=C(CCN1C(=O)COc2ccccc21)NCc1cccs1	.	.	.	.	.
N#CC1(Cc2ccc(Cl)cc2)c2ccccc2C=CN1C(=O)c1ccccc1 (centres undefined)	/	-3.2	/	/	.
Cc1ccc2oc(Nc3nc(C)cc(C)n3)nc2c1	.	.	.	.	2.8
CCCc1nc2ccccc2c(=O)n1NC(=O)c1c(O)c2cccc3c2n(c1=O)CCC3	.	-8	.	.	.
N#Cc1ccccc1N=C1CCCN1Cc1ccccc1	.	.	.	.	.
Cc1cc(Cl)ccc1NC(=S)NCCC(c1ccccc1)c1ccccc1	/	-3.61	/	/	.
Cn1c(=O)c2c(nc(CN3CCN(C(=O)c4ccco4)CC3)n2Cc2ccccc2F)n(C)c1=O	.	.	.	.	.
O=C(c1ccco1)N1CCN=C1SCc1cccnc1	.	.	.	.	.
COC(=O)CS(=O)(=O)c1nnc([C@H](Cc2ccccc2)NC(=O)OC(C)(C)C)o1	-17.1	.	.	.	.
